Data reported in PubChem BioAssay.
The source made the active and inactive calls.

Key:
[1] = optical density shifts of acrAB sulA E. coli – strain DRC41, OD650, 48 h, E. coli filamentation inducer project, primary screen (AID 1152); conditions: higher = more signal, called active from +8 up or from −8 down;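 also: E. coli MC1000 strain DRC41 lacking acrAB efflux pump and sulA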
[2] = probe aLefty1 binding on compound microarray – biochemical, small-molecule microarray, 635/667 nm fluorescence, primary screen (AID 1153); conditions: higher = more signal;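 also: score merges spot fluorescence with signal-to-noise ratio from the scanned slide images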
[3] = plasmodial surface anion channel blockers, osmotic lysis – cell-based, P. falciparum Indochina, OD700, 1 h, primary screen (AID 1154); conditions: P. falciparum Indochina infected RBC osmotic lysis, higher = more signal, called active from +8 up or from −8 down
[4] = plasmodial surface anion channel blockers, osmotic lysis – cell-based, P. falciparum Indochina, OD700, 2 h, primary screen (AID 1155);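 also: lysis reports solute entry through the parasite surface anion channel PSAC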; conditions: P. falciparum Indochina infected erythrocytes, higher = more signal, called active from +8 up or from −8 down
[5] = changes in parasitized red cell lysis, either direction – P. falciparum Indochina, OD700, 3 h, PSAC antagonist project, primary screen (AID 1156); conditions: P. falciparum-infected erythrocytes, osmotic lysis, higher = more signal, called active from +8 up or from −8 down
[6] = plasmodial surface anion channel blockers, osmotic lysis – cell-based, P. falciparum Indochina, OD700, 18 h, primary screen (AID 1157); conditions: P. falciparum Indochina infected erythrocytes, osmotic lysis OD700, 18 h; higher = more signal, called active from +8 up or from −8 down
[7] = S6 kinase pathway phospho-S6 level changes – cell-based, A549, cytoblot, luminescence, serum-stimulated, primary screen (AID 1158); conditions: 5 h, higher = more signal;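 also: serum-stimulated A549 lung adenocarcinoma cells; signal is phosphorylated S6 detected by cytoblot immunostaining with HRP secondary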
[8] = target: NADPH oxidase 2 (Homo sapiens) (UniProt P04839); experiment: compounds shifting NOX2 Amplex Red fluorescence – cell-based, HEK293-NOX2, PMA-stimulated, NOX inhibitor project, primary screen (AID 1159); conditions: 45 min, higher = more signal, called active from +8 up or from −8 down; also: test concentration not given here
Sequence of NADPH oxidase 2 (Homo sapiens) (P04839 whole entry, looked up): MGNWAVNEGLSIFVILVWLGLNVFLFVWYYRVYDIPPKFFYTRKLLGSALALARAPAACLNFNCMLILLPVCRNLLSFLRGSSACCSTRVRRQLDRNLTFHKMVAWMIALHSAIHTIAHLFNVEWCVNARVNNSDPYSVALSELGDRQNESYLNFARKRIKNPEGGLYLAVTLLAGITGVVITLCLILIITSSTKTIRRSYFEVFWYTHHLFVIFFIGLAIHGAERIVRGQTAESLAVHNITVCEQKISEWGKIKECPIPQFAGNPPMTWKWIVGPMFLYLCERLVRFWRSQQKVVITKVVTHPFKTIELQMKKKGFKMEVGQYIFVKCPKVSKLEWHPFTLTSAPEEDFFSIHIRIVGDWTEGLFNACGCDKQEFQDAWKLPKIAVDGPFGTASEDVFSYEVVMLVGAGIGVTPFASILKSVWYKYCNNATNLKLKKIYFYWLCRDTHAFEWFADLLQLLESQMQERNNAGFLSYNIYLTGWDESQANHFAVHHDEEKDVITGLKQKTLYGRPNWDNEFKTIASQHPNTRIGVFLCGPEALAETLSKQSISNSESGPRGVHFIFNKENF

[9] = target: NADPH oxidase 4 (Homo sapiens) (UniProt Q9NPH5); experiment: compounds shifting NOX4 Amplex Red fluorescence – cell-based, HEK293-NOX4, tetracycline-induced, NOX inhibitor project, primary screen (AID 1160); conditions: HEK293-NOX4, Amplex Red H2O2 fluorescence, 45 min; higher = more signal, called active from +8 up or from −8 down
Sequence of NADPH oxidase 4 (Homo sapiens) (Q9NPH5 whole entry, looked up): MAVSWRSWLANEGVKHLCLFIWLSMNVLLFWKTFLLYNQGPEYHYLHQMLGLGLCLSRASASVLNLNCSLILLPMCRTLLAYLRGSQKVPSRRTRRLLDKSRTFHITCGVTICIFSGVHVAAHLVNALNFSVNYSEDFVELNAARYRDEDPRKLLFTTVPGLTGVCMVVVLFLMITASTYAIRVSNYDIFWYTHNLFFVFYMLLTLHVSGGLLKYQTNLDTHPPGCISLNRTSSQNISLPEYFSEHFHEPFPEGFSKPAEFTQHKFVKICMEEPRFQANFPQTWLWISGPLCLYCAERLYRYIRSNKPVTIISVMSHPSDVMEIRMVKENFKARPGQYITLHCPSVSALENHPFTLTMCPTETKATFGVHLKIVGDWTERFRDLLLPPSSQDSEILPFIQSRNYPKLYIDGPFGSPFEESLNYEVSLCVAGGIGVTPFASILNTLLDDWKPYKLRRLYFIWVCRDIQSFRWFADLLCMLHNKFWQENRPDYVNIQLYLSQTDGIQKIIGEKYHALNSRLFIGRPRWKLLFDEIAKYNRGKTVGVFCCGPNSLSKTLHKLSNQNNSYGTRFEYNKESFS

[10] = target: NADPH oxidase 5 (Homo sapiens) (UniProt Q96PH1); experiment: compounds shifting NOX5 Amplex Red fluorescence – cell-based, HEK293-NOX5, NOX inhibitor project, primary screen (AID 1161); conditions: HEK293-NOX5, ionomycin, 45 min, higher = more signal
Sequence of NADPH oxidase 5 (Homo sapiens) (Q96PH1 whole entry, looked up): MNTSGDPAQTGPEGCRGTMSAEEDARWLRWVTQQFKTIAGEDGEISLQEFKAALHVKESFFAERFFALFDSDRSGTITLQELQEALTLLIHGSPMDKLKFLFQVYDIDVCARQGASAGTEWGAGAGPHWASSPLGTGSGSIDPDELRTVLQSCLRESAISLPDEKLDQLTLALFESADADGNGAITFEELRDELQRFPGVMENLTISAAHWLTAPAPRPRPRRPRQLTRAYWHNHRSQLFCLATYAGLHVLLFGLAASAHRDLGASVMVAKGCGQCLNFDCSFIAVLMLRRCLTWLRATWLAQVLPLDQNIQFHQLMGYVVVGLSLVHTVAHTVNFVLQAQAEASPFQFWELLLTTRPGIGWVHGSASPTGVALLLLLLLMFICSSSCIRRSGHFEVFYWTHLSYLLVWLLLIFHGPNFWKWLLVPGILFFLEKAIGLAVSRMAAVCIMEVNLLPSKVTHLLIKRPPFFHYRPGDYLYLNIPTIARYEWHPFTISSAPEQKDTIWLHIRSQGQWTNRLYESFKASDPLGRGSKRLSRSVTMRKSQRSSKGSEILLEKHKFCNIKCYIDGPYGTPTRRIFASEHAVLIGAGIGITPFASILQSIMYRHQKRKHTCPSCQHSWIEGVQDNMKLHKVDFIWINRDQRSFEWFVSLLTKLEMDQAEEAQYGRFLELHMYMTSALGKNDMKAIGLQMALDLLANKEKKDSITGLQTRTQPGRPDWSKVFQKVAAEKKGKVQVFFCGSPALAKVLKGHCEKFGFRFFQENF

SMILES	z-score [1]	composite z-score [2]	z-score [3]	z-score [4]	z-score [5]	z-score [6]	z-score [7]	z-score [8]	z-score [9]	z-score [10]
CCCNC(=O)[C@@H]1c2ccccc2C(=O)N(Cc2ccc(OC(F)(F)F)cc2)[C@H]1c1ccc(CO)cc1	0.52 (inactive)	-0.0099	1.23 (inactive)	-0.146 (inactive)	1.03 (inactive)	-0.406 (inactive)	0.289	-0.62 (inactive)	0.184 (inactive)	1.75
CCC#CCN(Cc1ccccc1Br)[C@H](/C=C/C1CC1)[C@@H](O)Cc1ccccc1	2.06 (inactive)	-0.13	-0.224 (inactive)	-0.834 (inactive)	-0.239 (inactive)	-1.53 (inactive)	1.62	0.214 (inactive)	1.07 (inactive)	-1.2
CC(C)[Si]1(C(C)C)OCc2cc(C3CC3)nc(-c3ccc(Oc4ccccc4)cc3)c21	-0.367 (inactive)	-0.284	2.58 (inactive)	1.8 (inactive)	0.508 (inactive)	1.29 (inactive)	-0.389	1.11 (inactive)	0.344 (inactive)	0.322
C=CCC(OC(C)=O)[C@@H]1[C@@H](N(Cc2cc3ccccc3o2)C(=O)Cc2ccc(F)cc2)c2cc(OCCCO)ccc2N1C(=O)Cc1ccc2ccccc2c1 (stereo not given in full)	-1.06 (inactive)	0.051	1.23 (inactive)	0.62 (inactive)	-0.621 (inactive)	0.184 (inactive)	-0.213	0.682 (inactive)	0.88 (inactive)	1.86
CC(=O)N1CC2(CC2)CC1c1ccccc1 (stereo not given)	-1.35 (inactive)	0.433	-0.0747 (inactive)	0.635 (inactive)	0.539 (inactive)	0.715 (inactive)	-0.0482	-0.328 (inactive)	-1.08 (inactive)	-2.74
CC[C@@H]1O[Si](C(C)C)(C(C)C)c2c1cc(-c1cc(C)c(OC)c(C)c1)nc2-c1ccc(Oc2ccccc2)cc1	-0.109 (inactive)	0.0101	-0.261 (inactive)	0.26 (inactive)	0.827 (inactive)	0.311 (inactive)	0.189	-1.36 (inactive)	-0.672 (inactive)	-2.04
C=CCN1C(=O)[C@]2(CCS(=O)(=O)c3ccccc3)N=C(c3ccc(OCCCO)cc3)O[C@@H]2c2ccccc21	0.836 (inactive)	0.303	29.1 (active)	23.3 (active)	1.29 (inactive)	4.76 (inactive)	1.76	-0.428 (inactive)	0.835 (inactive)	1.28
C=CC[C@@]1(C(=O)NCCCOC)N=C(c2ccc(OCCCO)cc2)O[C@@H]1c1ccccc1N=[N+]=[N-]	1.37 (inactive)	0.545	30.7 (active)	29.4 (active)	1.93 (inactive)	2.16 (inactive)	-0.217	-3.32 (inactive)	-0.66 (inactive)	-1.64
C[N+](C)(C)CCCC[C@@H]1NC(=O)[C@@H]2C[C@H](C(=O)NCCCCCCN)[C@H](c3cccc(OCCO)c3)N2C1=O	0.0598 (inactive)	2.07	2.07 (inactive)	0.679 (inactive)	0.837 (inactive)	0.229 (inactive)	0.38	0.827 (inactive)	0.0305 (inactive)	0.559
COC(=O)C1=CC(CCCO)=CC(c2cccs2)N(C)C=C1C(=O)OC (stereo not given)	-0.35 (inactive)	0.147	2.47 (inactive)	0.596 (inactive)	0.148 (inactive)	0.426 (inactive)	-0.481	0.467 (inactive)	-1.36 (inactive)	0.931
C=CCC(OC(C)=O)[C@@H]1[C@@H](N(Cc2ccc(-c3cccc(C(F)(F)F)c3)o2)C(=O)Cc2ccc(OC)cc2)c2cc(OCCCO)ccc2N1C(=O)c1ccc(-c2ccccc2)cc1 (stereo not given in full)	-1.12 (inactive)	0.235	0.922 (inactive)	-0.393 (inactive)	1.81 (inactive)	0.0651 (inactive)	-0.199	-1.2 (inactive)	-1.15 (inactive)	-1.35
